High-throughput results: PubChem BioAssay, several laboratories
Compounds with a hit are over-represented: about 2.8% of the library has one in this group of screens.
Granule exo inh = blocks lytic granule exocytosis | TALL-104 LAMP-1 surface exposure, flow cytometry; cells stimulated with thapsigargin and PMA | inhibition, % at 10 µM | actives 0.66% (n = 360,000);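 active = inhibition above about 55%, limit read from the data; inconclusive = no clear call, values can overlap the other calls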
IDE cell inh = inhibits human insulin-degrading enzyme in HEK cells. P14735. FAbetaB cleavage, fluorescence polarization. inhibition, % at 5.59 µM. actives 0.41% (n = 320,000). AID 434962;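 active = percent inhibition above the average of all tested compounds plus 3 SD, set per screening campaign, cut at about 16% in these data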;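 also: IDE supplied by intact live HEK cells; FP after avidin binding of uncleaved biotin substrate so inhibition keeps polarization high; 0% = DMSO wells and 100% = 60 µM reference IDE inhibitor Ii1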
SKKanGAS inh = inhibitors of SKKanGAS S. pyogenes growth in kanamycin (SK-promoter or general growth effect) | BacTiter-Glo, 6 h | inhibition, % at 7.5 µM | actives 1.3% (n = 300,000) | AID 1662;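 active = mean replicate score, as percent of positive control median, at least 50; inconclusive = mean below 50 but one replicate at or above 50; inactive = mean and every replicate below 50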;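 also: strain carries kanamycin resistance gene driven by streptokinase promoter and grows in 40 µg/ml kanamycin; loss of luminescence reflects streptokinase promoter inhibition or plain growth inhibition; 0% = median of DMSO wells and 100% = positive control at its reference dose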
PP1 inh = PP1-alpha (human) inhibition in PP5 counter-screen | P62136 | purified PP1alpha, OMFP fluorescence | inhibition, % at 6.7 µM | actives 0.9% (n = 320,000) | AID 2235;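 active = inhibition above the mean inhibition of all tested compounds plus 3 SD, computed separately for each screening campaign, cut at about 15% in these data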
Target sequence (P62136 whole entry, looked up): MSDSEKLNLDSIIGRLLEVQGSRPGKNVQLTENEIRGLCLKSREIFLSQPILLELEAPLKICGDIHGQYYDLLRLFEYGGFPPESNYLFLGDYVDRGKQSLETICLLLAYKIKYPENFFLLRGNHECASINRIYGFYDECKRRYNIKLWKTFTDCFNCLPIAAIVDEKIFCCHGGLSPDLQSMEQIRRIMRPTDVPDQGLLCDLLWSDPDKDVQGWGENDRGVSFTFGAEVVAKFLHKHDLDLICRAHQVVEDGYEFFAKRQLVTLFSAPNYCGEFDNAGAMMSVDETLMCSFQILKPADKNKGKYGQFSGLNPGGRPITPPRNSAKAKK
PP5 inh = blocks human protein phosphatase 5 activity; purified PP5c, OMFP substrate fluorescence; inhibition, % at 6.7 µM; AID 1987; actives 0.18% (n = 320,000);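 active = inhibition above the campaign's mean inhibition across all tested compounds plus 3 SD, cut at about 9.5% in these data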;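 also: 0% = DMSO only and 100% = 100 µM cantharidin control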
IDE cell activ = IDE (human) activation, cell-based | P14735 | HEK cells, FAbeta-B cleavage, fluorescence polarization; 0% vehicle, 100% cell-free pure enzyme wells | activation, % at 5.96 µM | actives 0.073% (n = 340,000);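 active = activation above the mean of all tested compounds plus 3 SD, set per screening campaign, cut at about 17% in these data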
PP1 inh confirm = confirmation of human PP1 phosphatase inhibitors; shares compounds with PP1 inh; purified PP1alpha, OMFP substrate fluorescence; inhibition, % at 6.7 µM; actives 52% (n = 1,900); AID 2358;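 active = mean PP1 inhibition above a set limit taken from the earlier primary screen, cut at about 15% in these data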
PP5 counter = inhibits human PP5 phosphatase in PP1 counter-screen; shares compounds with PP1 inh; purified PP5c, OMFP fluorescence; inhibition, % at 6.7 µM; AID 2360; actives 4% (n = 1,900);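 active = mean PP5 inhibition over triplicate wells above about 9.5% taken from the earlier PP1 screen, limit read from the data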
Numbers without * were called inactive.

Screening COc1ccc(NC(=O)Nc2cc(NC(=O)Nc3ccc(OC)cc3)c(C)nc2C)cc1 returned Granule exo inh -8.8, IDE cell inh 0.1, SKKanGAS inh 4.0, PP1 inh 18.3*, PP5 inh 3.2, IDE cell activ 5.8, PP1 inh confirm 21.1* and PP5 counter -1.5.
CCN(CC)c1ccc(-c2nn3c(-c4n[nH]c5c4CCC5)nnc3s2)cc1 was read as Granule exo inh 23.6, IDE cell inh 0.2, SKKanGAS inh 85.4*, PP1 inh 21.8*, PP5 inh 4.5, IDE cell activ -1.2, PP1 inh confirm 30.8* and PP5 counter 1.2.
Screening O=C(O)c1ccc2c(=O)n3c(nc2c1)/C(=C/c1ccc(F)cc1)CC3 returned Granule exo inh 5.0, IDE cell inh -2.5, SKKanGAS inh 18.0, PP1 inh -8.6, PP5 inh 0.8 and IDE cell activ -7.1.
`COc1cc(NC(=O)c2ccccc2F)ccc1NC(=O)c1cc2ccccc2o1` gave Granule exo inh 13.3, SKKanGAS inh 1.7 and IDE cell activ -0.3.
For CCOC(=O)C1=C(C)N=c2s/c(=C\c3ccc(OCC(=O)O)cc3)c(=O)n2C1c1ccccc1OC (stereo not given) the results were Granule exo inh 7.9, IDE cell inh 1.9, SKKanGAS inh 18.8, PP1 inh 3.0, PP5 inh 0.7 and IDE cell activ 0.5.
`O=C(O)C1C2CCC(O2)C1C(=O)NCCC1=CCCCC1` (stereo not given) gave Granule exo inh 2.0, IDE cell inh 1.7, SKKanGAS inh -2.8, PP1 inh 60.7*, PP5 inh 69.0*, IDE cell activ -0.8, PP1 inh confirm 31.2* and PP5 counter 40.6*.
`O=C(Nc1ccccc1C(=O)NCC1CCCO1)c1ccc(Cl)cc1` (stereo not given) gave Granule exo inh 4.2, IDE cell inh 1.5, SKKanGAS inh -4.9, PP1 inh -0.8, PP5 inh 0.5 and IDE cell activ -0.2.
`CC(C)N(C(=O)COC(=O)CNC(=O)c1ccc(Br)cc1)c1ccccc1` gave Granule exo inh -12.0, IDE cell inh -3.6, SKKanGAS inh 0.4, PP1 inh -6.9, PP5 inh -5.0 and IDE cell activ 3.1.
`COc1cc(/C=C2\SC(=S)N(NS(=O)(=O)c3ccc(C)cc3)C2=O)cc(OC)c1OC` gave Granule exo inh -0.1, IDE cell inh 0.3, SKKanGAS inh 26.6, PP1 inh 9.4, PP5 inh 2.6 and IDE cell activ -0.1.
Screening O=C(O)c1cc(-c2ccccc2)n(-c2ccc(F)cc2)n1 returned Granule exo inh -9.4, IDE cell inh 4.2, SKKanGAS inh 3.6, PP1 inh 28.9*, PP5 inh 1.7, IDE cell activ -1.3, PP1 inh confirm 17.5* and PP5 counter -2.8.
COc1oc(C(=O)NC2CCCCC2)c(-c2ccc(Cl)cc2)c1S(=O)(=O)c1ccccc1 was read as Granule exo inh 11.4 and IDE cell activ 1.2.
`COC(=O)c1cc(CNC(=O)c2ccc(N3CCCC3)c([N+](=O)[O-])c2)ccc1OC` gave Granule exo inh -0.7, IDE cell inh -2.1, SKKanGAS inh -5.0, PP1 inh -2.6, PP5 inh 0.3 and IDE cell activ -1.2.
`Cc1ccc(C)c(Cn2nnc3c(=O)[nH]c(C4CCN(S(=O)(=O)c5ccc(S(=O)(=O)NC6CC6)cc5)CC4)nc32)c1` gave Granule exo inh -6.5, IDE cell inh -1.3, SKKanGAS inh 36.6, PP1 inh 18.1*, PP5 inh 5.2, IDE cell activ 3.5, PP1 inh confirm 15.3* and PP5 counter 5.3.
Screening CCCC(=O)NC(c1cccs1)c1cc(Cl)c2cccnc2c1O (stereo not given) returned Granule exo inh 18.5, IDE cell inh 10.2, PP1 inh 26.5*, PP5 inh 1.1, IDE cell activ -2.5, PP1 inh confirm 23.2* and PP5 counter -0.1.
Screening COCCN1C(=O)CS/C1=C(/C#N)C(=O)NCc1ccco1 returned Granule exo inh -0.2, IDE cell inh 4.6, SKKanGAS inh 13.4, PP1 inh -4.3, PP5 inh 1.6 and IDE cell activ 3.0.
NC(=O)[C@H](Cc1cc2ccccc2s1)NC(=O)[C@@H]1CC2(CC(c3cccc(NC(=O)[C@@H]4CCC(=O)N4)c3)=NO2)CN1C(=O)/C=C/c1c(F)cccc1Cl (stereo not given in full) was read as Granule exo inh 1.4, IDE cell inh 4.3, SKKanGAS inh 26.8, PP1 inh 30.1*, PP5 inh 5.3, IDE cell activ -2.2, PP1 inh confirm 20.0* and PP5 counter 6.2.
COc1ccccc1C(=O)NC(=O)COC(=O)CNC(=O)c1ccc(Cl)c([N+](=O)[O-])c1 was read as Granule exo inh -3.0, IDE cell inh 2.6, SKKanGAS inh 16.3, PP1 inh 27.3*, PP5 inh 0.0, IDE cell activ -0.1, PP1 inh confirm -3.3 and PP5 counter -2.5.
Screening CCCCc1cc(=O)oc2cc(OC(C)C(=O)NCC3CCC(C(=O)O)CC3)c(Cl)cc12 (stereo not given) returned Granule exo inh -0.2, IDE cell inh -1.7, SKKanGAS inh 16.5, PP1 inh 54.3*, PP5 inh 1.5, IDE cell activ 0.8, PP1 inh confirm -2.9 and PP5 counter -3.5.
For Cc1ccc(NC2c3ncccc3C(=O)N2c2ccccc2C)cc1C (stereo not given) the results were Granule exo inh 3.9, IDE cell inh -4.8, SKKanGAS inh -0.4, PP1 inh 30.4*, PP5 inh 8.2, IDE cell activ 6.8, PP1 inh confirm 25.7* and PP5 counter 1.4.
For COc1ccc(N2C3=C(CC4=C2CCCC4=O)C(=O)CCC3)cc1 the results were Granule exo inh -1.4, IDE cell inh -0.8, SKKanGAS inh 5.2, PP1 inh 33.7*, PP5 inh -0.3, IDE cell activ 5.6, PP1 inh confirm 2.8 and PP5 counter 4.2.
Screening Cc1cc(C)c(C#N)c(OCC2CCCO2)n1 (stereo not given) returned Granule exo inh 13.4.
For Cc1cccnc1Nc1nc(-c2ccccn2)cs1 the results were Granule exo inh -0.5, IDE cell inh 2.3, SKKanGAS inh 106.0*, PP1 inh 28.4*, PP5 inh 6.4, IDE cell activ 1.4, PP1 inh confirm 35.6* and PP5 counter 5.1.
Screening Cc1csc(C(=O)O)c1NC(=O)c1cccc([N+](=O)[O-])c1 returned Granule exo inh 1.9, IDE cell inh 1.5, SKKanGAS inh 1.5, PP1 inh -2.9 and PP5 inh 0.9.
`Cn1nc(C(=O)NNC(=O)Cc2ccc(S(=O)(=O)N3CCOCC3)s2)c2ccccc2c1=O` gave Granule exo inh 3.0 and IDE cell activ -2.0.
